# Experimental data as given in the supplement of paper PMC6555819.
# System: RARg:RXRa (NR concentration 270 nM, RXRa partner concentration 90 nM)
# Test: PBM binding z-score (relative to random genomic background probes); higher = stronger binding; sequences stand for … in GC…GCGATTGACAGCGTAGAATGAAGG
# Outline: (§1)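 On custom Agilent 4×180K arrays, double-stranded probes with 34-nt variable regions carried direct-repeat seeds, single-nucleotide variants, half-site ablations or random human genomic background. Ligand-free nuclear receptor dimers were applied for 1 h, and binding was read with antibodies against each partner (one per run). Binding z-scores come from regression-normalized fluorescence, with the random background probes as reference.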
row,Sequence,PBM binding z-score
1,TCATATAGGTTATACAGGTGAAAGTCGGCATCTA,1.73
2,AGAACGAAGGCACGCTGAGTTGATAGCAGAGTAG,-0.198
3,CGTCAAAGTTCAACTACGGTAACGTAAAGCACGC,5.89
4,AGAATGAGGTTATTAAGATAAGGGAATTGCGGTC,1.41
5,TTACCAAGGTGAGCTGAGGACGTTGATCCAACTC,0.112
6,TAGCGTAGGTCATGCGGGCCAGTATAGTGTCGGC,4.14
7,TCAGATAGGTAAAAGGTGAAAGTCGGTGTGGTAA,1.89
8,GCTTGTAGACCAAGGTTAAGAAAGACTAAGCTAA,0.214
9,CCGACTGGGGCAAAGGTTACAATACTCAGTACGA,3.61
10,CCTACTGGGCCACGAAAGGTCACTGATTCAGTGA,4.7
11,GGAACGATGGCAAAGTTGATAGCATCTGTCGACG,-0.206
12,ATCTCTAGGTAACCAAGTTCAGTTAATGCCGAAC,1.09
13,ATATGAAGGTTAAGGGTCATTCAGGTTGGTTCGC,5.3
14,CCGACTGGGGCAAACGTTACCATACTCAGTACGA,0.309
15,TCATATAGGTAAAGGTCAAAGTCGAACGATATGA,6.35
16,TCGAGCAGGTTAGGGGCATTCAGAATGGCGTCGA,0.286
17,ACAGACAGGTGATGGAGGTAACTCAGGCTATCAT,0.0912
18,ACTCGGAGGACAAAGGTCAGTGCTACGCCAGTGA,5.37
19,CCTACTGGGCCAGAAAGGTCATTGATGCCGATAA,4.7
20,TTACCAAGGTGACAGGTCGTTGATGCACGCCTTG,1.37

row,Sequence,PBM binding z-score
1,CTCGAAAGGTCGTGCTCAGGGGAGTATACCAAAC,4.03
2,ACTTGCGGGTCAACGAGGTTATAGCACGCGTATA,5.21
3,CCTACTGGGCCATTCACAGGTCATTGATCATATG,2.69
4,CCAGACAGGTGAGAAGGTAACTCAACCTCGATTA,0.716
5,TCTTGTAGATCAACAGGAGGTTTAGAAAGATCGA,-0.145
6,TCTATTAGTTGATTAGGGAAACCGAAACAGCGGA,0.311
7,CTACCAACGTGAACAAGGTCGTTGATTACTATTC,0.533
8,GCTAGCAGGCCATTCGGGTCACTCAATGACGGGC,1.85
9,TGGAGTAGGTTAGTCGGGGCATTCAGCCAACATA,0.219
10,ATATCTAGGTAAAGATAGTTCAGTGAATGCAAAT,0.606
11,TCTTGTAGATCAAAGGTGAAGAAAGCCGAAGCCT,0.905
12,TCTTGTAGATCACCAGGAGGTTAAGAAAGATCGA,1.15
13,AGTCAAAGTTCACTGGGTAACGTAAGATTCAGCT,5.43
14,ATCTCTACGTAACAAGTTCAGTGAAAGAGAGGAC,0.999
15,CCTAGCAGGCAAATCTGGGTCACTCAAGGCTTGA,1
16,CCTTACGGGTCACGAGGTGATAGCACGACGAGCG,5.58
17,TAGCCTAGGTTATTGGGCCAGTATAGTACGCATC,0.395
18,ACTATTAGTTGACTTAGGGCAACCTATACGACGC,0.744
19,ACAGACAGGTGAGTCAAGGTAACTCAGCTGGACG,0.322

# System: RARg homodimer (NR concentration 270 nM)
# Test: as above
# Outline: as §1
row,Sequence,PBM binding z-score
1,TCATATAGGTTATACAGGTGAAAGTCGGCATCTA,1.29
2,AGAACGAAGGCACGCTGAGTTGATAGCAGAGTAG,0.0507
3,CGTCAAAGTTCAACTACGGTAACGTAAAGCACGC,6.48
4,AGAATGAGGTTATTAAGATAAGGGAATTGCGGTC,0.946
5,TTACCAAGGTGAGCTGAGGACGTTGATCCAACTC,0.436
6,TAGCGTAGGTCATGCGGGCCAGTATAGTGTCGGC,4.63
7,TCAGATAGGTAAAAGGTGAAAGTCGGTGTGGTAA,0.855
8,GCTTGTAGACCAAGGTTAAGAAAGACTAAGCTAA,0.239
9,CCGACTGGGGCAAAGGTTACAATACTCAGTACGA,2.01
10,CCTACTGGGCCACGAAAGGTCACTGATTCAGTGA,4.98
11,GGAACGATGGCAAAGTTGATAGCATCTGTCGACG,0.0205
12,ATCTCTAGGTAACCAAGTTCAGTTAATGCCGAAC,1.12
13,ATATGAAGGTTAAGGGTCATTCAGGTTGGTTCGC,3.81
14,CCGACTGGGGCAAACGTTACCATACTCAGTACGA,0.456
15,TCATATAGGTAAAGGTCAAAGTCGAACGATATGA,5.87
16,TCGAGCAGGTTAGGGGCATTCAGAATGGCGTCGA,0.148
17,ACAGACAGGTGATGGAGGTAACTCAGGCTATCAT,0.339
18,ACTCGGAGGACAAAGGTCAGTGCTACGCCAGTGA,4.99
19,CCTACTGGGCCAGAAAGGTCATTGATGCCGATAA,4.43
20,TTACCAAGGTGACAGGTCGTTGATGCACGCCTTG,1.17

row,Sequence,PBM binding z-score
1,CTCGAAAGGTCGTGCTCAGGGGAGTATACCAAAC,3.44
2,ACTTGCGGGTCAACGAGGTTATAGCACGCGTATA,4.88
3,CCTACTGGGCCATTCACAGGTCATTGATCATATG,1.66
4,CCAGACAGGTGAGAAGGTAACTCAACCTCGATTA,0.698
5,TCTTGTAGATCAACAGGAGGTTTAGAAAGATCGA,-0.083
6,TCTATTAGTTGATTAGGGAAACCGAAACAGCGGA,0.329
7,CTACCAACGTGAACAAGGTCGTTGATTACTATTC,0.432
8,GCTAGCAGGCCATTCGGGTCACTCAATGACGGGC,1.92
9,TGGAGTAGGTTAGTCGGGGCATTCAGCCAACATA,0.355
10,ATATCTAGGTAAAGATAGTTCAGTGAATGCAAAT,0.877
11,TCTTGTAGATCAAAGGTGAAGAAAGCCGAAGCCT,0.395
12,TCTTGTAGATCACCAGGAGGTTAAGAAAGATCGA,0.275
13,AGTCAAAGTTCACTGGGTAACGTAAGATTCAGCT,5.94
14,ATCTCTACGTAACAAGTTCAGTGAAAGAGAGGAC,1.24
15,CCTAGCAGGCAAATCTGGGTCACTCAAGGCTTGA,0.802
16,CCTTACGGGTCACGAGGTGATAGCACGACGAGCG,5.46
17,TAGCCTAGGTTATTGGGCCAGTATAGTACGCATC,0.586
18,ACTATTAGTTGACTTAGGGCAACCTATACGACGC,1.05
19,ACAGACAGGTGAGTCAAGGTAACTCAGCTGGACG,0.586
